Measured values from PubChem BioAssay (Tox21).
Where “and” joins values, the source holds several entries; their conditions need not be identical. Identical values can stand only once. Inconclusive results are not listed. A number with no mark means an inactive call. Calls of active or inactive are those of the source. The call rests on the fitted dose curve; in most records, active means well fitted cell-killing curve with a large enough effect in the repeat runs; inconclusive means weak or mixed curves, or effect the other way; inactive means flat fitted curve, though single readings scatter.

experiment: Human pregnane X receptor (PXR) small molecule agonists, qHTS cell viability counter screen (AID 1346977); conditions: PXR-Luc HepG2 viability, CellTiter-Fluor, 24 h; series mostly up to 92.4 µM; further: nearly all actives have a fitted effect of over 50% in size
Source text: U.S. Tox21 Program National Center for Advancing Translational Sciences [NCATS] NIH Chemical Genomics Center [NCGC] U.S. Environmental Protection Agency [EPA] National Institutes of Environmental Health Sciences [NIEHS] National Toxicology Program [NTP] U.S. Food and Drug Administration [FDA] Tox21 Assay Overview: The human pregnane X receptor (hPXR) regulates the expression of several drug metabolizing enzymes and induction of these proteins is a major mechanism for developing drug resistance in cancer. One such key enzyme catalyzing the drug metabolism is cytochrome P450 3A4 (CYP3A4). Changes in CYP3A4 expression affect drug metabolism, thereby reducing the therapeutic efficacy and altering toxicological response to a drug and which finally causes adverse drug interaction. To screen Tox21 libraries for compounds that activate hPXR-mediated CYP3A4 gene expression, PXR-Luc HepG2 cells were used. Also cytotoxicity of the compounds was tested in parallel by measuring the cell viability using CellTiter-Fluor assay system in the same wells.
Tox21 Assay Protocol Summary: PXR-Luc HepG2 cells were dispensed at 2,000 per well in 5uL of assay medium containing 5% charcoal-stripped FBS into white solid bottom 1536-well plates (Corning Life Sciences, Corning, NY) using a Multidrop Combi (Thermo Scientific, Waltham, MA) dispenser. The assay plates were incubated at 37 C and 5% CO2 for 5hr, and then 23nL of compounds dissolved in DMSO and positive control were transferred using a Pintool station (Wako, San Diego, CA). The assay plates were incubated at 37C and 5% CO2 for 24hr. For cytotoxicity read, after 23hr incubation at 37C, 1uL CellTiter-Fluor reagent (Promega Corporation, Madison, WI) was added to each well of the assay plates using Flying Reagent Dispenser (FRD, Aurora Discovery, San Diego, CA). After 1hr incubation at 37C and 5% CO2, the fluorescence signal was quantified using a ViewLux plate reader (PerkinElmer, Shelton, CT).
On the % scale 0 is the no-effect control and ±100 the full control effect; potency means the concentration at half of the fitted maximal effect.

Question: With Nc1ccc([N+](=O)[O-])cc1 as the compound, how does the Potency read?
Answer: 34.4 µM (active)

Question: For Cc1ccc(N(SC(F)(Cl)Cl)S(=O)(=O)N(C)C)cc1, which Potency is on record?
Answer: 43.3 µM (active)

Question: For O=[N+]([O-])c1c(Cl)c(Cl)cc(Cl)c1Cl, which Potency is on record?
Answer: inactive

Question: With O=C1C(I)=CC(=C(c2cc(I)c(O)c(I)c2)c2ccccc2C(=O)O)C=C1I as the compound, how does the Potency read?
Answer: inactive

Question: Which Potency does the source give for CCN(CC)C(=O)Cl here?
Answer: inactive

Question: Which Potency does the source give for Cc1cc(C(C)(C)c2ccc(O)c(C)c2)ccc1O here?
Answer: 20.7 µM (active)

Question: Which Potency does the source give for CO/C=C(/C(=O)OC)c1ccccc1Oc1cc(Oc2ccccc2C#N)ncn1 here?
Answer: 6.52 µM (active)

Question: With Cc1cc(C)c(C(=O)P(=O)(c2ccccc2)c2ccccc2)c(C)c1 as the compound, how does the Potency read?
Answer: 61.1 µM (active)

Question: For CC1COC(Cn2cncn2)(c2ccc(Oc3ccc(Cl)cc3)cc2Cl)O1 (stereo not drawn), which Potency is on record?
Answer: 21.7 µM (active)

Question: Which Potency does the source give for c1ccc2c(c1)Sc1ccccc1N2CC1CN2CCC1CC2 (stereo not drawn) here?
Answer: 26.6 µM (active)

Question: Which Potency does the source give for C[C@]12CC[C@@H](O)C[C@@H]1CC[C@@H]1[C@@H]2CC[C@]2(C)C(=O)CC[C@@H]12 here?
Answer: inactive

Question: With Clc1ccccc1-c1ccccc1Cl as the compound, how does the Potency read?
Answer: inactive

Question: For OC(Cc1ccccc1Cl)(Cn1[nH]cnc1=S)C1(Cl)CC1 (stereo not drawn), which Potency is on record?
Answer: inactive

Question: With O=S(=O)(C(Cl)(Cl)Cl)C(Cl)(Cl)Cl as the compound, how does the Potency read?
Answer: 61.1 µM (active)

Question: For Cc1ccc2nc3sc(=O)sc3nc2c1, which activity change, negative = cytotoxicity is on record?
Answer: -12.4% [at 19 µM]

Question: For O=C(Nc1ccccc1-c1ccc(Cl)cc1)c1cccnc1Cl, which Potency is on record?
Answer: inactive

Question: For CNC(=O)Oc1cc(C)c(SC)c(C)c1, which Potency is on record?
Answer: inactive

Question: Which Potency does the source give for CN1CSC(=S)N(C)C1 here?
Answer: 5.01 µM (active) and 21.6 µM (active)
